This is an account of results in PubChem BioAssay (EPA / NIEHS).

The term AC50 denotes the concentration giving half of the maximal activity seen.

Active and inactive are the calls of the source. Rule for the calls: active = hit-call score of the fitted dose curve at least 0.9, where 1 is the maximum; inactive = score below 0.9.

The nature of this test: BSK_SAg_SRB: Viability Assessment in the BioMAP Diversity Plus: SAg Assay (AID 2283096).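 Note: hits may be either gain or loss of signal compared with DMSO.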 The note with it: primary human HUVEC with PBMC. As for the experimental part:
BSK_SAg is a cell-based, multiplexed-readout assay that uses umbilical vein endothelium and peripheral blood mononuclear cells, a human vascular primary cell co-culture, with measurements taken at 24 hours after chemical dosing in a 96-well plate.BSK_SAg_SRB is an assay component measured in the BSK_SAg assay. It measures protein content, a form of viability reporter, as detected with absorbance signals by Sulforhodamine staining technology.Data from the assay component BSK_SAg_SRB was analyzed into 1 assay endpoint. This assay endpoint, BSK_SAg_SRB, was analyzed with bidirectional fitting relative to DMSO as the negative control and baseline of activity. Using a type of viability reporter, gain or loss-of-signal activity can be used to understand changes in the signaling. Furthermore, this assay endpoint can be referred to as a primary readout, because this assay has produced multiple assay endpoints where this one serves a signaling function. To generalize the intended target to other relatable targets, this assay endpoint is annotated to the cell morphology intended target family, where the subfamily is cell conformation.
The levels of cell surface (or secreted, indicated by the prefix "s") biomarker endpoints were measured by ELISA. Overt cytotoxicity to cells in confluent adherent cultures (all systems other than the BT system) was assessed by measuring total protein levels using sulforhodamine B (SRB) staining in parallel cultures at the time of biomarker measurements, indicated as SRB endpoints. For proliferation assays for adherent cell types, individual cell types are cultured at sub-confluence and relative cell numbers quantified by SRB staining at time points optimized for each system (48 h: 3C and CASM3C systems; 72 h: BT and HDF3CGF systems; 96 h: SAg system). SRB was performed by staining cells with 0.1% SRB after fixation with 10% TCA and reading wells at 560 nm.Viability and proliferation of PBMC (T cells) was quantified by Alamar Blue reduction for the SAg and BT systems. For PBMC viability (referred to as PBMC Cytotoxicity within the assay endpoint names), cells were plated (75,000/well in a 96-well plate) and then chemical samples added for 1 h before addition of activators, SEB and TSST-1 (20 ng/mL final concentration each). Cells were incubated for 90 h. Then, Alamar Blue (20 uL/well) (Invitrogen, Cat DAL1100) was added for 6 h, and the plates were read with a fluorescence microplate reader at 546/580 nm (excitation/emission). For PBMC proliferation, cells were plated and activated as above but incubated for only 16 h prior to addition of Alamar Blue. Plates were read after 6 h.
For the compound `O=S(=O)(C(Cl)(Cl)Cl)C(Cl)(Cl)Cl`, the AC50 was 3.74 µM (active). `O=[N+]([O-])c1ccc(Nc2ccccc2)cc1`: the result was inactive.

Regarding `COCC(=O)N(c1c(C)cccc1C)[C@H](C)C(=O)OC`, the result was inactive. With `Cc1ccc2nc3sc(=O)sc3nc2c1`, the half-maximal activity concentration (AC50) was 5 µM (active). As for `Cc1cc(Cl)ccc1N`, the outcome was inactive. With `CCCCOC(=O)COC(=O)c1ccccc1C(=O)OCCCC`, the result was inactive. `O=c1oc2ccccc2c(O)c1C(CC(O)c1ccc(-c2ccc(Br)cc2)cc1)c1ccccc1` (stereo not given): the AC50 is 19.1 µM (active). On to `c1ccc2sc(SNC3CCCCC3)nc2c1`, for which the result was inactive. Consider `Clc1cccc(Cl)c1`, for which the outcome was inactive. On to `O=C(CCl)NCO`, for which the result was inactive. In the case of `Cc1c([N+](=O)[O-])c(C)c([N+](=O)[O-])c(C(C)(C)C)c1[N+](=O)[O-]`, the outcome was inactive. The same measure, in the same setting: for `O=C(O)COc1cc(Cl)c(Cl)cc1Cl` the value was “inactive”; for `CCCCCCCCCCCCc1cccc(S(=O)(=O)O)c1`, “inactive”. On to `CC(C)O.CC(C)O.OCCN(CCO)CCO.OCCN(CCO)CCO.[Ti]`, for which the outcome was inactive. On to `Cc1cc(C)cc(C)c1`, for which the result was inactive. In the case of `O=C(O)C1(c2ccc3c(c2)OC[C@H](Cc2ccc(-c4ccccc4)cc2)[C@H]3O)CCCC1`, the half-maximal activity concentration (AC50) was 27.3 µM (active). As to `O=S(=O)(c1ccc(Cl)cc1)c1cc(Cl)c(Cl)cc1Cl`, the result was inactive.

In the case of `C[C@]12CC[C@@H](O)C[C@@H]1CC[C@@H]1[C@@H]2CC[C@]2(C)C(=O)CC[C@@H]12`, the outcome was inactive. `Cc1cc(Cl)ccc1OC(C)C(=O)O` (stereo not given): the result was inactive. Take `Cc1cccc(OP(=O)(Oc2cccc(C)c2)Oc2cccc(C)c2)c1`: the outcome was inactive. Take `Oc1c(Br)cc(Br)cc1Br`: the concentration at half-maximal activity (AC50) is 31.7 µM (active). For the compound `CCOC(=O)CC(=O)CCl`, the result was inactive. For `CCOP(=S)(OCC)OP(=S)(OCC)OCC`, the result was inactive.

As for `O=C1C=CC(=O)c2ccccc21`, the AC50 is 5.33 µM (active). On to `CC(C)N(C(=O)CCl)c1ccccc1`, for which the AC50 was 33.8 µM (active).

Regarding `CCOC(=O)CCN(SN(C)C(=O)Oc1cccc2c1OC(C)(C)C2)C(C)C`, the outcome was inactive. For the compound `O=[N+]([O-])c1cccc2ccccc12`, the result was inactive. `CCOP(=O)(OCC)OC(=CCl)c1ccc(Cl)cc1Cl`: the result was inactive. `NC(=O)CCl`: the result was inactive. Still for that read-out and setting: next, `CCCCN(CCCC)C(=S)[S-].CCCCN(CCCC)C(=S)[S-].[Ni+2]`: “inactive”.

Take `c1ccc(-c2cccc(-c3ccccc3)c2)cc1`: the AC50 was 27.5 µM (active). In the case of `[Cl][Sn]([c]1ccccc1)([c]1ccccc1)[c]1ccccc1`, the concentration at half-maximal activity (AC50) is 0.337 µM (active). The same measure, in the same setting: for `Cc1ccccc1OP(=O)(Oc1ccccc1)Oc1ccccc1` the value was 31.6 µM (active). In the case of `CCOP(=O)(OCC)SCCSCC`, the result was inactive. Turning to `CCCCCCCCCCCCN(C)C`, the outcome was inactive. For `Oc1c(Cl)cc(Cl)cc1Cl`, the outcome was inactive. The same measure, in the same setting: for `O=C(N[C@H]1CN2CCC1CC2)c1ccc2c(c1)OCCO2` the value was “inactive”. On to `N#CCCC(Br)(C#N)CBr` (stereo not given), for which the AC50 is 11.5 µM (active). For `OCCN(CCO)CCO`, the result was inactive.

In the case of `OC(Cc1ccccc1Cl)(Cn1cncn1)C1(Cl)CC1` (stereo not given), the result was inactive.
